High-throughput results as filed in PubChem BioAssay.
Compounds with a hit are over-represented: about 19% of the library has one in this group of screens.
TGFb SMAD3 inh: blocks TGF-b signaling | HepG2 CAGA-GFP TGF-b/SMAD3 reporter, GFP fluorescence, 18 h; TGF-beta stimulated, 500 pg/mL final | Potency, µM (highest dose often 46.1 µM), for inactives: top-dose activity, negative = inhibition, actives largely listed as inhibitors | 410,000 compounds, 1.2% hits; further: potency means the concentration at half of the fitted maximal effect; on the % scale 0 is the no-effect control and ±100 the full control effect; nearly all actives have a fitted effect of over 65% in size
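Per well, imaged GFP fluorescence of HEPG2 CAGA-GFP cells gives the signal; cells get compound, then TGF-beta (500 pg/mL final), 18 h at 37 degrees C; %Activity versus -TGF-beta and +DMSO controls.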
S-ASM inh: inhibitors of human secretory acid sphingomyelinase; placental ASM, HMU-PC fluorogenic substrate, 60 min; Potency, µM (top dose mostly 57.5 µM), for the others: top-dose activity change, negative = inhibition, hits mostly inhibitors; 340,000 compounds, 0.006% hits; further: potency means the concentration at half of the fitted maximal effect
Target sequence (P17405 47-631 limits assumed): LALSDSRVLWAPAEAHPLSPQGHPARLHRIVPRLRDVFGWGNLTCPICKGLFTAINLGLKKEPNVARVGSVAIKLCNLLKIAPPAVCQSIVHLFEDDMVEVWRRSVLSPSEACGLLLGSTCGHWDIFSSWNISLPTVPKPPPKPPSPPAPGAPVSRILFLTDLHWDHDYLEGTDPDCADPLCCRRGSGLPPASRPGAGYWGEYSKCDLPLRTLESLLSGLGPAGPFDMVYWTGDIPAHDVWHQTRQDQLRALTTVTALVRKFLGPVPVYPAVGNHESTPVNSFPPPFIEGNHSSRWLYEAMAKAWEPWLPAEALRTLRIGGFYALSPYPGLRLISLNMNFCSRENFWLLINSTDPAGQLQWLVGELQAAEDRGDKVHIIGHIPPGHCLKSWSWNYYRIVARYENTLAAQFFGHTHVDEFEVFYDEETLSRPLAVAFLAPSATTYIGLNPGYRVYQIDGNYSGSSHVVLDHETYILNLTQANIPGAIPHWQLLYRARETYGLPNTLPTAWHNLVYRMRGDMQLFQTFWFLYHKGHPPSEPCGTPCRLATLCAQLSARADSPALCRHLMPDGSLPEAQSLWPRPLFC
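Human placenta-derived ASM preincubated with compound 10 min at room temperature, then reacted with 9 uM (final) fluorogenic HMU-PC substrate for 60 min at 37 C. Stop solution raises pH to 10; fluorescence read at Ex 386/Em 447 nm.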
DT40 TDP1 no CPT: qHTS for Inhibitors of human tyrosyl-DNA phosphodiesterase 1 (TDP1): qHTS in cells in absence of CPT; DT40 Tdp1-/- hTDP1 cells, no CPT, ATP luminescence, 48 h; Potency, µM (highest dose often 46.2 µM), for inactives: top-dose activity change, negative = growth inhibition, most hits filed as inhibitors; 420,000 compounds, 15% hits; AID 686978, 2013; further: potency means the concentration at half of the fitted maximal effect; on the % scale 0 is the no-effect control and ±100 the full control effect; nearly all actives have a fitted effect of over 55% in size
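Cells were dispensed at 400 per well, compounds added by pin tool, plates incubated ≥48 hr at 37 °C, then CellTiter-Glo added for 30 min at room temperature before luminescence reading. Line: DT40 Tdp1-/- complemented with hTDP1; camptothecin omitted.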
IL1B secr inh: inflammasome signaling inhibition, IL-1 beta readout; THP-1 LPS/ATP IL-1B secretion, AlphaLISA, 16 h; hits give low values; activity change, % at 57.5 µM; 360,000 compounds, 4.7% hits; AID 743279; in the data active means activity change below about -50%; inconclusive means mostly about -30% to -49%; further: on the % scale 0 is the no-effect control and ±100 the full control effect
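THP-1 cells pretreated 1 hr with compounds (up to 57.5 uM final), then stimulated with LPS (250 ng/mL final) plus ATP (1.25 mM final); secreted IL-1B measured by AlphaLISA after 16 hr, decreased signal indicating inhibition.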
DT40 TDP1 CPT: growth inhibition of DT40 Tdp1-/-;hTDP1 cells with camptothecin (screen for TDP1 inhibitors) | Potency, µM (doses to about 46.2 µM), without a hit: at the top dose activity change, negative = growth inhibition, actives largely listed as inhibitors | 420,000 compounds, 12% hits | AID 686979 | chicken DT40 Tdp1-/-;hTDP1 cells + 20 nM CPT, ATP luminescence, 48 h; further: potency means the concentration at half of the fitted maximal effect; on the % scale 0 is the no-effect control and ±100 the full control effect; nearly all actives have a fitted effect of over 55% in size
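Chicken DT40 Tdp1-/- cells complemented with human TDP1, 400 cells/well, exposed to compounds plus 20 nM camptothecin for at least 48 h at 37 C; viability read as ATP content by CellTiter-Glo luminescence.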
HepG2 viability: HepG2 cytotoxicity, counter-screen for TGF-b inhibitors; 410,000 compounds, 0.76% hits; AID 588856; Potency, µM (doses to about 46.1 µM), for inactives: at the top dose activity change, negative = cytotoxicity, actives largely listed as cytotoxic; HepG2 CAGA-GFP viability, ATP luminescence, 18 h; further: potency means the concentration at half of the fitted maximal effect
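HepG2 CAGA-GFP cells (1000/well, DMEM with 1% FBS) received compound, then TGF-beta at 500 pg/mL final, and were incubated 18 hours at 37 degrees C. Viability was read by CellTiter-Glo luminescence. Media-only wells were set as complete cell-killing and DMSO as no toxicity.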
Active calls of the source: *; i = inactive; ? = inconclusive; / = not tested or not shown; [ ] = dose if it differs, or a comment. Unless noted, the call rests on the fitted dose curve; in most records, active means well fitted curve in the direction sought with a large enough effect; inconclusive means small, poorly fitted or top-dose-only effect, or another doubt; inactive means no such curve, though single readings can be large; an effect the other way counts as inactive or inconclusive.

SMILES	TGFb SMAD3 inh	S-ASM inh	DT40 TDP1 no CPT	IL1B secr inh	DT40 TDP1 CPT	HepG2 viability
CCC(C)Sc1oc(-c2ccco2)nc1S(=O)(=O)c1ccc(Cl)cc1 (stereo unspecified)	-24.9%	/	?	/	18.4µM*	-27.7%
CCCOC(=O)c1ccc(Oc2cn[nH]c2-c2ccc(OC)cc2O)cc1	?	?	20.6µM*	-10.9	14.6µM*	-80.6%
CCOC(=O)/C(C#N)=N\Nc1ccc(S(=O)(=O)Nc2nc(C)cc(C)n2)cc1	-10.8%	3.3%	-17.1%	-1.4	0.5%	-5.6%
CC1CN(C(=O)c2cccc(S(=O)(=O)N3CCN(c4ccc(F)cc4)CC3)c2)CC(C)O1 (stereo unspecified)	-39.7%	-1.5%	?	4.6	25.9µM*	-5.3%
CCOC(=O)c1ccccc1NC(=O)N(C)CCc1c(C)nn(CC)c1C	-29.2%	/	16.4µM*	/	20.6µM*	-19.6%
COc1cc(C(=S)N2CCOCC2)ccc1OS(=O)(=O)c1ccc(NC(C)=O)cc1	?	0.0%	9.2µM*	0.0	18.4µM*	-0.1%
CCCCNC(=O)C1(C)CCN1C(=O)c1sccc1C (stereo unspecified)	-9.5%	/	1.8%	0.0	-21.0%	-6.9%
CC(C)c1ccc(NC(=O)C2CC(=O)Nc3nc4ccccc4n32)cc1 (stereo unspecified)	-2.3%	-1.8%	15.3%	0.0	0.9%	-2.6%
Cc1ccc(NC(=O)Cn2nnc(C(=O)NCc3ccc4c(c3)OCO4)c2N)cc1Cl	1.8%	/	4.6%	/	-10.8%	-6.1%
CC(=O)c1cccc(S(=O)(=O)NCCCN2CCOCC2)c1	9.7%	-1.3%	24.6%	-29.6	-0.9%	-3.0%
CC(C)c1ccc(-c2cc(C(=O)N3CCOCC3)c3cc(Br)ccc3n2)cc1	5.4%	/	?	-72.7*	?	1.2%
CCn1c(SCC(=O)Nc2ccc(C(C)=O)cc2)nc2nc3c(cc2c1=O)CCCC3	2.8%	-2.7%	?	-54.6*	?	-19.1%
CC1CCCN(CCCOc2ccc(Br)cc2Cl)C1 (stereo unspecified)	2.3%	-0.9%	?	-90.1*	?	0.8%
CCOC(=O)CNC(=O)C1CCCN(c2ncccn2)C1 (stereo unspecified)	2.1%	10.9%	-7.3%	-6.6	29.1µM*	-14.4%
O=C(N/N=C/c1ccc[nH]1)c1cc(-c2cccs2)nc2ccccc12	-9.6%	-3.5%	20.6µM*	15.1	?	-36.3%
C[C@@H]1CCCCO[C@H](CN(C)C(=O)Nc2ccc3c(c2)OCO3)[C@H](C)CN([C@@H](C)CO)C(=O)c2cc(NS(=O)(=O)c3ccc(Cl)cc3)ccc2O1	3.6%	/	16.4µM*	-10.7	16.4µM*	3.5%
O=C(CCC(=O)N1CCSc2ccccc21)NCc1ccccc1Cl	/	/	?	/	10.3µM*	-17.1%
CCCc1cc(NCC2CCCO2)n2c(nc3ccccc32)c1C#N (stereo unspecified)	0.0%	i	23.1µM*	-4.2	18.4µM*	-8.2%
COC(=O)c1cnc(Nc2nc(C(N)Cc3ccccc3)cs2)nc1C(F)(F)F (stereo unspecified)	?	/	20.6µM*	?	23.1µM*	-101.6%
CC1(C)Cc2c(sc(NC(=O)COc3cccc4ccccc34)c2C#N)C(C)(C)N1	?	?	13µM*	-100.0*	10.3µM*	-147.4%
COc1cccc(CNC(=O)c2oc3ccc4c(c3c2C)C(=O)CC(C)(C)O4)c1OC	/	/	16.4µM*	/	?	-15.1%
OC1(c2cccnc2)CCN(Cc2ccc3c(c2)CN(Cc2ccsc2)CCO3)CC1	/	/	-22.7%	/	8.9%[9.04 µM]	/
COc1ccc(OC)c(NC(=O)c2ccc(NC3=NC4CS(=O)(=O)CC4S3)cc2)c1 (stereo unspecified)	1.8%	-0.5%	2.9%	-2.0	6.7%	-5.0%
CCCC1([C@H](O)C/C=C/[C@H]2[C@H](O)CC(=O)[C@@H]2CCCCCCC(=O)OC)CCC1	/	/	10.6µM*	/	15µM*	/
COc1ccc(NC(=O)C(c2ccccc2)N(C)C(=O)c2ccc(=O)[nH]c2)cc1 (stereo unspecified)	13.5%	1.6%	1.5%	10.6	-0.4%	2.1%
SMILES	TGFb SMAD3 inh	S-ASM inh	DT40 TDP1 no CPT	IL1B secr inh	DT40 TDP1 CPT	HepG2 viability
Cc1ccc(C(=O)O/N=C(\N)Cc2ccc([N+](=O)[O-])cc2)c(Cl)c1	-17.4%	3.0%	23.1µM*	?	?	-25.8%
CCOc1ccc(N/C(SC)=C(/C#N)C(N)=O)cc1	-16.8%	0.9%	-12.7%	0.0	-10.6%	-7.8%
COc1cc(NC(=O)N2CCSc3ccccc32)cc(OC)c1OC	0.0%	/	?	/	?	-39.0%
Cc1cc(C(=O)CN2C(=O)c3ccccc3C2=O)c(C)n1Cc1cccs1	-5.3%	-3.4%	?	3.9	?	-10.8%
COc1ccc(C(C)(NC(C)=O)c2nc(-c3cccnc3)cs2)cc1 (stereo unspecified)	14.5%	/	-10.5%	25.0	?	-0.2%
CSc1cccc(NC(=S)N(Cc2ccc(C)cc2)Cc2cccnc2)c1	-29.5%	-3.5%	20.6µM*	18.4	?	-3.1%
CC(C)COc1ccc(C(=O)Nc2nnc(S(=O)(=O)N(C)Cc3ccco3)s2)cc1	-11.3%	/	?	/	?	-10.5%
NC(=O)c1nsc(C(=O)N(CC(=O)NC2CCCCC2)Cc2ccc3c(c2)OCO3)c1N	20.8%	/	?	/	?	25.3%
COc1ccccc1CNC(=O)CCCCn1c(=O)c2ccccc2n(CC(=O)Nc2cccc(Cl)c2)c1=O	-22.5%	/	9.2µM*	/	23.1µM*	-16.8%
COc1ccc(NC(=O)c2c(NC(=O)CCC(=O)O)sc(-c3ccccc3)c2C)cc1	10.4%	10.8%	?	-8.0	-26.1%	-0.3%
COc1cc(NS(=O)(=O)c2ccc(NC(=O)CCC(=O)O)cc2)nc(OC)n1	-11.0%	4.8%	-20.8%	-10.4	-5.8%	-1.7%
CCCCNc1nc(Cl)nc(Nc2ccc(C)cc2)n1	0.6%	0.1%	-24.0%	10.3	-13.1%	-0.3%
CCNC(=O)COC(=O)c1cc(C)n(-c2ccccc2)c1C	1.5%	-0.5%	-24.1%	7.4	-28.4%	-2.3%
O=C(c1ccccc1)c1ccc(Oc2ccc(C(=O)O)c(C(=O)O)c2)cc1	-3.8%	18.8%	-4.0%	-1.8	2.3%	-1.2%
CC(=O)Nc1ccc(NS(=O)(=O)c2ccc(C)cc2)cc1[N+](=O)[O-]	0.0%	0.0%	-5.4%	/	4.2%	-25.1%
Cc1ccccc1-c1nc(P(=O)(c2ccccc2)c2ccccc2)c(N2CCOCC2)o1	-27.7%	-3.4%	?	-66.6*	?	-3.1%
